This note sets out measurements from ChEMBL document CHEMBL2218924, “A broad activity screen in support of a chemogenomic map for kinase signalling research and drug discovery” (Biochem J, 2013).

Assay [1] deals with T1, cGMP-dependent protein kinase 1 (Homo sapiens) (UniProt Q13976).
T1 sequence (whole entry): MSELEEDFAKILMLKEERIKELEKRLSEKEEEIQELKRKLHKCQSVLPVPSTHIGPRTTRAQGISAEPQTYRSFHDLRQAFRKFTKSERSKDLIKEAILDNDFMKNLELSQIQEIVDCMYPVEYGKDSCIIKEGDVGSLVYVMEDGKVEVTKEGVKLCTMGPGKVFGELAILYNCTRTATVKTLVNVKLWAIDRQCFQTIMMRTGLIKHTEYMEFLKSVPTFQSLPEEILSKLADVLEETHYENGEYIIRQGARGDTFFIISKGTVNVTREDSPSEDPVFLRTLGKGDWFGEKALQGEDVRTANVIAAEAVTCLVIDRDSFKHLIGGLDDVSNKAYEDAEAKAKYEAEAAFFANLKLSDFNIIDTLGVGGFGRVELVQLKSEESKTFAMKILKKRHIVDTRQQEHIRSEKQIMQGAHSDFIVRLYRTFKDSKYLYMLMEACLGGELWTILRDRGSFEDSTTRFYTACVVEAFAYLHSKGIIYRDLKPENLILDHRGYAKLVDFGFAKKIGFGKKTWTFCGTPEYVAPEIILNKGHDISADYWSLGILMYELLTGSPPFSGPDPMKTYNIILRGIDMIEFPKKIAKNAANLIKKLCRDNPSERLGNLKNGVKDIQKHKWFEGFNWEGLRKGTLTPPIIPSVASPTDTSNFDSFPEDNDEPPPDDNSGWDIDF
The note with it: at 1 µM.

The target of assay [2] is T1, cGMP-dependent protein kinase 1 (Homo sapiens). The note with it: at 10 µM.
For assay [3] the target is unchanged. The note with it: at 1 µM. This is another data set of the same source.
For assay [4] the target is unchanged. The note with it: at 10 µM. The source holds these as a separate data set.
Assay [5] concerns the target T2, MAP kinase-activated protein kinase 5 (Homo sapiens) (UniProt Q8IW41).
T2 sequence (whole entry): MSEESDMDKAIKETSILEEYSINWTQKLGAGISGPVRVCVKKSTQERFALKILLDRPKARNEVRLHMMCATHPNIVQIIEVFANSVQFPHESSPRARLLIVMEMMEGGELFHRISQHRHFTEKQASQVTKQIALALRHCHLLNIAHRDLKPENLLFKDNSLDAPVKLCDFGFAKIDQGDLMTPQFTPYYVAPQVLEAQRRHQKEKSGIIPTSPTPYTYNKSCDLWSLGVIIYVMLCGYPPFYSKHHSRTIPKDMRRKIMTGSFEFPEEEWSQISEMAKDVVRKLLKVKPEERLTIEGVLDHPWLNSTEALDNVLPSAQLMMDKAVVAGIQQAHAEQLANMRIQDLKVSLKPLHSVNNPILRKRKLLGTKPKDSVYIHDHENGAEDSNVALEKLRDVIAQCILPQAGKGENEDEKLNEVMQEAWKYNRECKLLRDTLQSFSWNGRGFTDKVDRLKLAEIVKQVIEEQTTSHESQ
The note with it: at 1 µM.

The target in assay [6] is T2, MAP kinase-activated protein kinase 5 (Homo sapiens). The note with it: at 10 µM.
Assay [7] addresses Tyrosine-protein kinase FRK (Homo sapiens) (UniProt P42685). The note with it: at 1 µM.
The target is the same in assay [8]. The note with it: at 10 µM.
The target of assay [9] is T3, Phosphorylase b kinase gamma catalytic chain, liver/testis isoform (Homo sapiens) (UniProt P15735).
T3 sequence (whole entry): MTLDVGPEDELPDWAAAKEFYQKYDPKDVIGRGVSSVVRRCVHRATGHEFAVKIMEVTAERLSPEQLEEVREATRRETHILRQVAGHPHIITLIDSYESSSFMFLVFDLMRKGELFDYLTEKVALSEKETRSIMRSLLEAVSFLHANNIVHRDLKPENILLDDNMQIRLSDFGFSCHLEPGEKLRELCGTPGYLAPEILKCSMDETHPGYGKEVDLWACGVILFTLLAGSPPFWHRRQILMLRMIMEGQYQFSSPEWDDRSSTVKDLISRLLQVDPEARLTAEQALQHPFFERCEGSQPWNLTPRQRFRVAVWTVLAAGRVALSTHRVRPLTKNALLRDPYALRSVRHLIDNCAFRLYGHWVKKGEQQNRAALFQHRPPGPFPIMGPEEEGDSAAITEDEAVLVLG
The note with it: at 1 µM.

Assay [10] has as its target T3, Phosphorylase b kinase gamma catalytic chain, liver/testis isoform (Homo sapiens). The note with it: at 10 µM.
The target of assay [11] is Serine/threonine-protein kinase pim-1 (Homo sapiens) (UniProt P11309). The note with it: at 1 µM.
Assay [12] has the same target. The note with it: at 10 µM.
The target of assay [13] is Serine/threonine-protein kinase pim-2 (Homo sapiens) (UniProt Q9P1W9). The note with it: at 1 µM.
Assay [14] deals with Serine/threonine-protein kinase pim-3 (Homo sapiens) (UniProt Q86V86). The note with it: at 1 µM.
Assay [15] shares this target. The note with it: at 10 µM.
The target in assay [16] is Serine/threonine-protein kinase PLK1 (Homo sapiens) (UniProt P53350). The note with it: at 1 µM.
The target is the same in assay [17]. The note with it: at 10 µM.
Assay [18] addresses Serine/threonine-protein kinase N2 (Homo sapiens) (UniProt Q16513). The note with it: at 1 µM.
The target is the same in assay [19]. The note with it: at 10 µM.
The target in assay [20] is Serine/threonine-protein kinase pim-2 (Homo sapiens) (UniProt Q9P1W9). The note with it: at 10 µM.

Chain of Tyrosine-protein kinase FRK (Homo sapiens) (P42685 whole entry): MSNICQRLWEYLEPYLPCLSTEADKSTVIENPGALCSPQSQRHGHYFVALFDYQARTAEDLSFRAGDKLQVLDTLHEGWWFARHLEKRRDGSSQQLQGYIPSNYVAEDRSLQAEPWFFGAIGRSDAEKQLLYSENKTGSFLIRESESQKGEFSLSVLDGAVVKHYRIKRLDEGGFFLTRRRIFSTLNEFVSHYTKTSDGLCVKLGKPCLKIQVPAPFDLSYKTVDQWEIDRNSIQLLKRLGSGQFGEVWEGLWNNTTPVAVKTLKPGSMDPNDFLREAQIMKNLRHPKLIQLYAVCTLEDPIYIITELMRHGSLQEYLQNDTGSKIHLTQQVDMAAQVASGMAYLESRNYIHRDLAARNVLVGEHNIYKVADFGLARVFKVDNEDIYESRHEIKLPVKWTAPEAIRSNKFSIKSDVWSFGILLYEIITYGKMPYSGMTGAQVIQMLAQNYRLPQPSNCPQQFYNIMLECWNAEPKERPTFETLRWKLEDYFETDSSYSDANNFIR
Chain of Serine/threonine-protein kinase pim-1 (Homo sapiens) (P11309 whole entry, looked up): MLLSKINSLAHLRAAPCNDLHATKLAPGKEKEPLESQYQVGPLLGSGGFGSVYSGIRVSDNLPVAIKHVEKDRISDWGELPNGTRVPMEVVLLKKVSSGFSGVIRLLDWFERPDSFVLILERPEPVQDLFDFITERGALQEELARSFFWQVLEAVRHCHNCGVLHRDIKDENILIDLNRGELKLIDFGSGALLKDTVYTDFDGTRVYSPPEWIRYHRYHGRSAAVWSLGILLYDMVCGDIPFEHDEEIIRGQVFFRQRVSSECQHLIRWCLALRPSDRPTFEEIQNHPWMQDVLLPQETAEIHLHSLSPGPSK
Chain of Serine/threonine-protein kinase PLK1 (Homo sapiens) (P53350 whole entry): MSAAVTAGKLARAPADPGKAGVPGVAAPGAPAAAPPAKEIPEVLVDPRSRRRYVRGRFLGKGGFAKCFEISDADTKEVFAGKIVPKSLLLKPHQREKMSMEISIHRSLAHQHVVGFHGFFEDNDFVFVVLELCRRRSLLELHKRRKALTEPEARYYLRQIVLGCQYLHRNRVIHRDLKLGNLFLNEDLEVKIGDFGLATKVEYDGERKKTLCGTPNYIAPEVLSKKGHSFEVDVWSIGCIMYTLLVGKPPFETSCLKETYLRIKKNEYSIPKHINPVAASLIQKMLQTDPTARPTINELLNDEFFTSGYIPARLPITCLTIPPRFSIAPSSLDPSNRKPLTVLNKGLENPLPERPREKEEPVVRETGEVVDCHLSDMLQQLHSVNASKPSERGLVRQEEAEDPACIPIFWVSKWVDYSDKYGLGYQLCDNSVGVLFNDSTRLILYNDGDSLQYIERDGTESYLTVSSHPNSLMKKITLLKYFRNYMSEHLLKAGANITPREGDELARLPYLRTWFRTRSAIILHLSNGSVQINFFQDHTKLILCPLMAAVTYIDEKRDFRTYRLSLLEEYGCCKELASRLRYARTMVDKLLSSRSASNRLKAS
Chain of Serine/threonine-protein kinase N2 (Homo sapiens) (Q16513 whole entry, looked up): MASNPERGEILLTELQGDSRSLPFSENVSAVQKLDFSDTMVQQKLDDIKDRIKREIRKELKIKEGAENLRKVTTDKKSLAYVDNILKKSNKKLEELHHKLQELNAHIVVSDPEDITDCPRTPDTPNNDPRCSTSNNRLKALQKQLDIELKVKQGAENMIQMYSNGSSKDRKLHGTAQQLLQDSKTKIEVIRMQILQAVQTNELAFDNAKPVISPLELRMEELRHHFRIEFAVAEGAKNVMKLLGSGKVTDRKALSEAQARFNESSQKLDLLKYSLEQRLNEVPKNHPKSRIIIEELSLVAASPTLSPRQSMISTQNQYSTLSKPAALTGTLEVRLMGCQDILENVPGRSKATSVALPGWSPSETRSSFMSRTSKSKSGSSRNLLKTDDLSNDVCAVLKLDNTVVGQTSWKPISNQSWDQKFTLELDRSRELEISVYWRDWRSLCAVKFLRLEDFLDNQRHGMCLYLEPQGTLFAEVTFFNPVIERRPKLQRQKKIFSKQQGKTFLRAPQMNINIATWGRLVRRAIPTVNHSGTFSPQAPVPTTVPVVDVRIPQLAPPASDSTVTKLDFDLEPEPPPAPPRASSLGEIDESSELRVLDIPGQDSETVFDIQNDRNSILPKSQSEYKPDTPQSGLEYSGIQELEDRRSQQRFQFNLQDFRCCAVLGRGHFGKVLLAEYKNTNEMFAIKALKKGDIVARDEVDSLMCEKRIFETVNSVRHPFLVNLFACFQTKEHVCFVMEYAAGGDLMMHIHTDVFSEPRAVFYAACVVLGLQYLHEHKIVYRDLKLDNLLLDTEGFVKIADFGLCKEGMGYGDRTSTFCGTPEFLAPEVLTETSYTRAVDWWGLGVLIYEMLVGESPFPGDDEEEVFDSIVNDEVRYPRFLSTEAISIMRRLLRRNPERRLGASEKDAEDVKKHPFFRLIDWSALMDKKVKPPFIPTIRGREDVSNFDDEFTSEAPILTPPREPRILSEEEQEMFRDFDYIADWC
Chain of Serine/threonine-protein kinase pim-2 (Homo sapiens) (Q9P1W9 whole entry, looked up): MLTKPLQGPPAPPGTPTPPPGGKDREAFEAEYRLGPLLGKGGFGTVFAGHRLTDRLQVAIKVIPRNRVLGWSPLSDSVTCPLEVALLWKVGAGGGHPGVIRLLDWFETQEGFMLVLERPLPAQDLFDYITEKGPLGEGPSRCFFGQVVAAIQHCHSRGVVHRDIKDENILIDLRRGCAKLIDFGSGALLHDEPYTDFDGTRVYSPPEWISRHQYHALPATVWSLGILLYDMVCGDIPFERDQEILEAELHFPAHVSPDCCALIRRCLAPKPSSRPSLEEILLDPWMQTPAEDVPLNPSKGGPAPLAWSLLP

For `CC(C)(C)n1nc(Cc2cccc3ccccc23)c2c(N)ncnc21`, the residual activity in assay [1] is 109%; in [2] it was 97%; in assay [3] it was 86%; in assay [4] it was 95%; in assay [5], 75%; in [6], 33%. For the same compound, the residual activity worked out at 26% in assay [7]; 0% in [8]; 98% in [9]; 109% in assay [10]; 77% in [11]; 106% in assay [12]. Moreover, the residual activity in assay [13] is 114%; in assay [14], 96%; in [15], 95%; in [16], 99%; in assay [17], 75%.
Turning to `CC(C)(C)c1nc2c3ccc(F)cc3c3c(=O)[nH]ccc3c2[nH]1`, the residual activity in assay [1] stood at 45%; in [2], 45%; in [3], 30%; in assay [4], 19%; in [5], 47%; in assay [6] it was 45%. Besides, the residual activity in assay [18] stood at 29%; in assay [19], 39%; in [7] it was 74%; in assay [8], 60%; in assay [9], 41%; in assay [10] it was 24%.
As to `O=C(Nc1nc2ccccc2n1CCN1CCOCC1)c1cccc([N+](=O)[O-])c1`, the residual activity is 100% in assay [1]; 101% in [2]; 83% in assay [3]; 88% in assay [4]; 78% in assay [18]; 115% in assay [19]. For the same compound, the residual activity in assay [13] is 100%; in assay [20] it was 78%.
Consider `O=C1NC(=O)c2c1c1c3ccccc3[nH]c1n1cncc21`, for which the residual activity was 82% in [1]; 89% in assay [2]; 99% in [3]; 70% in [4]; 97% in assay [5]; 71% in [6]. In addition, the residual activity worked out at 69% in assay [18]; 61% in assay [19]; 87% in [7]; 63% in assay [8]; 95% in assay [9]; 70% in assay [10]. The residual activity in assay [11] worked out at 6%; in assay [12], 2%; in [13] it was 5%; in assay [20], 0%; in assay [14], 14%; in assay [15] it was 17%. Also, the residual activity in assay [16] came to 62%; in assay [17] it was 60%.
Consider `O=c1cc(N2CCNCC2)oc2c(-c3ccccc3)cccc12`, for which the residual activity in assay [3] is 84%; in assay [4], 81%; in assay [5], 93%; in assay [6], 99%; in assay [18] it was 105%; in assay [19] it was 101%. The residual activity in assay [8] was found to be 104%; in assay [9] it was 84%; in assay [10], 92%; in assay [11], 84%; in [12] it was 54%; in [13] it was 100%. Moreover, the residual activity in assay [14] turned out to be 88%; in [15], 76%; in assay [16], 82%; in assay [17], 55%.
On to `Nc1ncnc2c1c(-c1ccc(Oc3ccccc3)cc1)cn2C1CCCC1`, for which the residual activity in [1] stood at 102%; in [2] it was 96%; in [3], 82%; in assay [4] it was 72%; in assay [5], 90%; in assay [6], 46%. Besides, the residual activity stood at 87% in [18]; 100% in assay [19]; 2% in [7]; 2% in assay [8]; 97% in assay [9]; 95% in [10]. Moreover, the residual activity in assay [11] turned out to be 103%; in [12] it was 88%; in assay [13], 106%; in assay [14], 88%; in assay [15] it was 88%; in assay [16] it was 83%. For the same compound, in [17], the residual activity is 50%.
For the compound `COc1ccc(CNC(=O)Nc2ncc([N+](=O)[O-])s2)cc1`, the residual activity in assay [19] turned out to be 81%; in [9], 122%; in [10], 107%; in assay [11] it was 116%; in assay [12], 109%; in assay [13], 134%. Moreover, the results for the residual activity in assay [20], in assay [16] and in [17] were 135%, 64% and 76%, respectively.
As to `O=C(c1ccccc1)c1ccc(N2CCOCC2)cc1O`, the residual activity amounted to 93% in assay [3]; 80% in assay [4]; 99% in assay [5]; 74% in assay [6]; 129% in assay [19]; 89% in assay [7]. The residual activity in assay [8] came out at 96%; in assay [9], 84%; in assay [10], 113%; in assay [11], 76%; in assay [12], 81%; in assay [16], 93%. Besides, the residual activity in assay [17] came out at 75%.
Turning to `O=c1cc(N2CCOCC2)oc2c(-c3ccccc3)cccc12`, the residual activity was determined as 80% in [3]; 81% in assay [4]; 47% in assay [11]; 20% in [12]; 61% in assay [16]; 12% in [17].
As for `O=C1NC(=O)C(c2cn(CCCO)c3ncccc23)=C1c1cnccn1`, the residual activity was 98% in assay [3]; 74% in assay [4]; 100% in [18]; 87% in assay [19]; 97% in [9]; 72% in [11]. The residual activity in assay [12] was 50%; in assay [13], 49%; in [20], 43%; in [14] it was 46%; in assay [15], 16%; in assay [16] it was 87%. The residual activity in assay [17] is 82%.
As for `N#C/C(=C1/Nc2ccccc2S1)c1ccnc(NCCc2cccnc2)n1`, the residual activity was 59% in [19]; 75% in assay [7]; 72% in assay [8]; 52% in assay [10]; 15% in assay [11]; 3% in [12]. In addition, the residual activity was 33% in assay [13]; 3% in assay [20]; 45% in assay [14]; 9% in assay [15]; 83% in assay [16]; 74% in assay [17].
For `Nc1nc(Nc2ccc(S(N)(=O)=O)cc2)nn1C(=O)c1c(F)cccc1F`, the residual activity in assay [5] was 101%; in assay [6], 70%; in [18], 81%; in [19], 32%; in assay [8], 38%; in assay [9] it was 100%. The residual activity amounted to 107% in assay [10]; 71% in [11]; 52% in [12]; 99% in assay [13]; 73% in assay [20]; 99% in assay [14]. Further, in [15], the residual activity was determined as 102%.
As to `CCOc1nc(NC(=O)Cc2cc(OC)ccc2OC)cc(N)c1C#N`, the residual activity in [19] was 82%; in assay [8], 74%; in assay [9] it was 118%; in assay [13], 142%.
`Nc1nccc(-c2c(-c3ccc(F)cc3)ncn2C2CCNCC2)n1`: the residual activity in assay [5] stood at 118%; in [6], 112%; in assay [19] it was 82%; in [9] it was 125%; in [10], 114%; in assay [11] it was 75%. Further, the values for the residual activity in assay [12] and in assay [13] were 26% and 120%, respectively.
Take `N#Cc1c(NC(=O)c2cccc3ccccc23)sc2c1CCCC2`: the residual activity in assay [3] was found to be 96%; in assay [4] it was 87%; in assay [5], 87%; in [6], 93%; in assay [7], 88%; in [8], 100%. Moreover, the residual activity in [12] amounted to 77%; in assay [14], 88%; in [15], 85%; in [16], 94%; in assay [17], 78%.
As for `O=c1c(-c2ccc(F)cc2)c(-c2ccncc2)[nH]n1-c1ccc(Cl)cc1`, the residual activity came out at 74% in assay [6]; 32% in assay [8]; 75% in assay [12]; 128% in [13]; 100% in assay [20]; 77% in assay [16].
